# Assay results taken from PubChem BioAssay AID504848 (National Center for Advancing Translational Sciences (NCATS), 2011).
# The whole screen tested about 2,300 compounds, of which about 1,400 (61%) were called active. Roughly 29% stayed inconclusive and do not appear here. The call rests on the fitted dose curve; in most records, active means well fitted inhibition curve with a large enough effect; inconclusive means small, poorly fitted or top-dose-only effect, or effect the other way; inactive means no such curve, though single readings can be large or run the other way. So high a share suggests a set chosen from earlier hits. The list shows a part of the results.
# Assay: Confirmation screen for delayed death inhibitors of the malarial parasite plastid, 96 hour incubation; further: nearly all actives have a fitted effect of over 60% in size
# Conditions: P. falciparum luciferase growth in erythrocytes; series mostly up to 28.7 µM
# Description: The goal of this screen is to discover new antimalarial compounds that act by inhibiting the development of the apicoplast in the malarial parasite Plasmodium falciparum. The biochemical processes that make this organelle essential for erythrocytic stage parasites are not well understood. However, antibiotics, such as azithromycin and tetracycline, which target the apicoplast translational machinery, have a potent antimalarial effect. […] We have developed a cell-based assay that measures parasite growth based on the expression of an integrated copy of a firefly luciferase reporter. To detect small molecules that cause this "delayed death phenotype, erythrocytes infected with the luciferase-expressing parasites were incubated with compounds for either one or two generations, corresponding to 48 and 96 hours, respectively. Compounds that inhibit parasite growth in the second generation, but not the first, should be enriched in antimalarials that target the apicoplast. Growth inhibition is detected by a decrease in luciferase activity. MLPCN Grant: R21 NS059500 Assay Provider: David Fidock and Eric Ekland, Columbia University Keywords: NIH Roadmap, MLPCN, MLI, MLSMR, qHTS, NCGC, qHTS, malaria, luciferase, viability
# Four microliters of culture medium (RPMI 1640 with 0.5% w/v Albumax (GIBCO), 24 mM sodium bicarbonate and 10 ug/mL gentamycin) were dispensed by a Multi-drop Combi into white solid 1536-well plates (Grenier) and 23 nL compound was added by a pin tool. Four microliters of infected erythrocytes (2% hematocrit, 0.1% parasitemia final concentration) in culture medium were dispensed and the plates incubated for 96 hours at 37 C in 5% CO2. Two microliters of luciferase detection reagent was added and luminescence was detected by a ViewLux (PerkinElmer) reader
# Potency means the concentration at half of the fitted maximal effect.
row,SMILES,Potency
1,CCCCCCC1C(C#N)=C(N)OC2=C1C(=O)CCC2 (centres undefined),inactive
2,COc1cccc(/C=N/NC(=O)c2nc(-c3ccccc3)cc(-c3ccccc3)n2)c1O,7.94 µM (active)
3,O=C(NC(=S)Nc1nc(-c2ccccc2)cs1)c1cccnc1,12.6 µM (active)
4,CCOC(=O)C(C)Sc1cc(CS(=O)(=O)c2ccccc2)nc(-c2ccccc2)n1 (centres undefined),12.6 µM (active)
5,CCOC(=O)c1ccc(NC(=O)c2c(Cl)cc(C)nc2C)cc1,12.6 µM (active)
6,Cc1cccc(C)c1Nc1c(-c2ccc(N3CCOCC3)cc2)nc2ncccn12,12.6 µM (active)
7,CCCCN(CCCNC(=O)c1ccc(CS(=O)(=O)c2ccc(OC)cc2)o1)Cc1ccccc1,5.01 µM (active)
8,Cc1ccc(S(=O)(=O)N2CCN(c3ccc(C(=O)N4CCOCC4)cc3[N+](=O)[O-])CC2)cc1,4.47 µM (active)
9,NC(=O)c1ccc(NC(=O)C#Cc2ccccc2)cc1,1 µM (active)
10,Cc1nn(CCC(=O)NCc2ccc(N(C)C)cc2)c(=O)c2nn(-c3ccccc3)c(C)c12,8.91 µM (active)
11,O=S(=O)(c1ccc(F)cc1)N1CCc2ccccc2C1,12.6 µM (active)
12,Cc1cccc2cc3c(nc12)SC(=NCC1CCCO1)N(Cc1ccco1)C3 (centres undefined),2 µM (active)
13,CCOc1ccc(C2NC(=S)NC3=C2CCc2ccccc23)cc1 (centres undefined),14.1 µM (active)
14,Cc1[nH]c(=O)c(C(=O)/C=C/c2ccccc2)c2c1CCCC2,4.47 µM (active)
15,Cn1nc(CC(=O)Nc2ncc(Br)s2)c2ccccc2c1=O,7.94 µM (active)
16,COc1ccc(NC(=O)[C@H](Cc2c[nH]c3ccccc23)NC(=O)[C@@H]2Cc3ccccc3CN2)cc1,6.31 µM (active)
17,Nc1cc[n+](CC(=O)c2ccc3c(c2)OCCO3)cc1,4.47 µM (active)
18,S=c1[nH]nc(-c2cc(-c3ccccc3)n[nH]2)n1/N=C/C(Br)=C/c1ccccc1,3.98 µM (active)
19,COc1ccc(CCNC(=O)C2CCN(S(=O)(=O)c3ccc(OC)c(OC)c3)CC2)cc1OC,12.6 µM (active)
20,O=C(COc1ccccc1)N1c2ccccc2Sc2ccccc21,11.2 µM (active)
21,CCCCNc1nc2sc3c(c2c(=O)n1-c1cccc(Cl)c1)CCN(C)C3,1.26 µM (active)
22,C(=N\N(c1ccccc1)c1ccccc1)/c1ccccn1,inactive
23,CC(=O)c1cccc(NC(=O)CSc2ccc(-c3sc(C)nc3C)nn2)c1,12.6 µM (active)
24,O=C(COc1ccccc1)N1CCN(S(=O)(=O)c2ccc(Br)cc2)CC1,10 µM (active)

row,SMILES,Potency
1,CCOc1ccc(/C=C2\SC(=S)N(C(C(=O)O)c3ccccc3)C2=O)cc1OC (centres undefined),inactive
2,COc1cc(C(=O)Nc2ccc(Nc3ccccc3)cc2)cc(OC)c1OC,5.01 µM (active)
3,N#Cc1ccc(Oc2ccc(-c3nc4ccccc4nc3-c3ccccc3)cc2)cc1C#N,0.708 µM (active)
4,Cc1cccc(C2Nc3ccccc3C(=O)N2c2ccccc2)n1 (centres undefined),inactive
5,Nc1nonc1-n1nnc(C(=O)N/N=C/c2cccc(Cl)c2)c1-c1ccc2c(c1)OCO2,0.0708 µM (active)
6,Cc1ccc(CCNC(=O)C2CCN(S(=O)(=O)c3ccc4c(c3)NC(=O)CO4)CC2)cc1,10 µM (active)
7,O=C(NNc1ccnc2cc(Cl)ccc12)C1CCCCC1,0.282 µM (active)
8,Cc1cc(C)cc(CC(Cc2nc3ccccc3[nH]2)c2nc3ccccc3[nH]2)c1 (centres undefined),1.12 µM (active)
9,O=C(NCc1ccccc1)C(c1cccnc1)N(C(=O)c1ccccn1)c1ccccc1F (centres undefined),inactive
10,Cc1ccc(-n2nnnc2Sc2nc([N+](=O)[O-])nn2C)cc1C,3.16 µM (active)
11,O=C(CCNS(=O)(=O)c1cccc2nonc12)NCCc1ccc(Cl)cc1,11.2 µM (active)
12,Cc1cccc(Oc2nc3ccccn3c(=O)c2/C=C(\C#N)C(=O)NC2CCS(=O)(=O)C2)c1C (centres undefined),12.6 µM (active)
13,CCN1CCN(Cc2c(O)ccc3c2O/C(=C\C=C\c2ccccc2)C3=O)CC1,4.47 µM (active)
14,Cc1ccccc1CN(C)Cc1cc(=O)oc2c(C)c(C)ccc12,15.8 µM (active)
15,Cc1onc(-c2c(Cl)cccc2Cl)c1C(=O)Nc1nc(C(C)(C)C)cs1,6.31 µM (active)
16,Cc1ccc(NC(=O)c2ccc(Nc3c([N+](=O)[O-])cc([N+](=O)[O-])cc3[N+](=O)[O-])cc2)cc1,2.24 µM (active)
17,C#CCn1c(S(=O)(=O)Cc2ccc(C)cc2)nc(-c2ccccc2)c1-c1ccccc1,12.6 µM (active)
18,CCNc1ccc(Br)cc(C(=O)/C=C/c2c(Cl)cccc2Cl)c1=O,7.08 µM (active)
19,CC(=O)NCCC(=O)Nc1cc(S(=O)(=O)N2CCOCC2)ccc1Oc1ccccc1,10 µM (active)
20,CCN1CCCC1CNC(=O)c1ccc2c(c1)N(Cc1ccccc1F)C(=O)c1ccccc1S2(=O)=O (centres undefined),2 µM (active)
21,CCCNC(=O)COC(=O)c1ccccc1C(=O)c1ccc(Cl)c([N+](=O)[O-])c1,10 µM (active)
22,CC(C)OCCCNc1ncnc2c1[nH]c1ccc(F)cc12,4.47 µM (active)
23,Cc1cccc(N(Cc2ccccc2)C(=O)CSC(C)C(=O)Nc2cc(C)on2)c1 (centres undefined),8.91 µM (active)
24,Cc1cc(C)n2nc(SCC(=O)N3CCN(c4ccc(F)cc4)CC3)nc2n1,12.6 µM (active)

row,SMILES,Potency
1,CCc1nc(SCC(=O)N2c3ccccc3CC2C)c2c(C)c(C)sc2n1 (centres undefined),11.2 µM (active)
2,COC(=O)Cc1ccc(NC(=O)C(c2ccccc2)c2ccccc2)cc1,10 µM (active)
3,COc1ccc(N2CCN(C3CCCN(Cc4ccc(F)cc4)C3)CC2)cc1 (centres undefined),14.1 µM (active)
4,O=C(Nc1ccccc1N1CCOCC1)c1cccc(S(=O)(=O)N2CCOCC2)c1,11.2 µM (active)
5,Cc1ccc(CS(=O)(=O)Cc2ccc(C(=O)NC3CCCC3)o2)cc1,10 µM (active)
6,CCOc1ccccc1Nc1nnc(SC(C)C(=O)Nc2nc(-c3ccccc3)cs2)s1 (centres undefined),15.8 µM (active)
7,O=C(Nc1ccccc1SCC1CSc2nc3ccccc3c(=O)n21)c1ccccc1Cl (centres undefined),11.2 µM (active)
8,Cc1ccc(S(=O)(=O)N2CCN(C(=O)c3ccc(Br)o3)CC2)c(C)c1,6.31 µM (active)
9,Cc1cc(C)n2nc(C(=O)N/N=C/c3c4ccccc4cc4ccccc34)nc2n1,4.47 µM (active)
10,COc1cnc(-c2ccccn2)nc1Oc1ccc(C(C)(C)C)cc1,2.51 µM (active)
11,CC(=O)O[C@H]1C(=O)[C@@]2(C)[C@H]([C@H](OC(=O)c3ccccc3)[C@]3(O)C[C@H](OC(=O)[C@H](O)[C@@H](NC(=O)c4ccccc4)c4ccccc4)C(C)=C1C3(C)C)[C@]1(OC(C)=O)CO[C@@H]1C[C@@H]2O,0.501 µM (active)
12,COc1cccc(C(=O)/C=C/c2ccc(OCC#N)c(OC)c2)c1,3.98 µM (active)
13,Cn1c(/C=C/c2ccc(Cl)cc2)c([N+](=O)[O-])c(=O)n(C)c1=O,6.31 µM (active)
14,C[C@@H]1CCC2[C@@H](C)[C@@H](O)O[C@@H]3O[C@@]4(C)CC[C@@H]1[C@@]23OO4 (some centres undefined),0.0251 µM (active)
15,COc1cc(OC)c2c(-c3cccc(-c4cccc(N)c4)c3)cc(=O)oc2c1,10 µM (active)
16,COc1cc(/C=C(/C(=O)c2cccs2)c2nc3ccccc3[nH]2)ccc1O,3.98 µM (active)
17,CSc1ccccc1OCc1cc(C(=O)N(C)CCc2c(C)n[nH]c2C)no1,10 µM (active)
18,O=C(c1ccc(OC2CCN(Cc3ccccc3OC(F)F)CC2)cc1)N1CCCC1,2.51 µM (active)
19,Cc1ccc(-n2cc(CN3CCC(CO)(Cc4cccc(C(F)(F)F)c4)CC3)cn2)cc1,7.94 µM (active)
20,Cc1ccc2c(c1)cc(C(=O)NCc1ccccc1)n2C,inactive
21,Cc1cc(C(=O)N(C)CC2CCCN(CCc3ccc(F)cc3)C2)c(C)o1 (centres undefined),14.1 µM (active)
22,O=S(=O)(c1ccc(SCCO)nc1)N1CCOCC1,inactive
23,Cn1c2ccccc2c(=O)c2ccc(C#Cc3ccc(N)cc3)cc21,11.2 µM (active)
24,Cc1cccc(CS(=O)(=O)c2ncc(Cl)c(C(=O)Nc3c(C)cccc3C)n2)c1,inactive

row,SMILES,Potency
1,Cc1[nH]c2ccccc2c(=O)c1C(=O)/C=C/c1ccccc1,3.55 µM (active)
2,O=C(CCN1C(=O)C2CC=C(Cl)CC2C1=O)NCc1ccccc1 (centres undefined),inactive
3,Cc1nn(C(C)C(=O)NCCC2=CCCCC2)c(=O)c2nn(-c3ccccc3)c(C)c12 (centres undefined),11.2 µM (active)
4,COc1ccc(Cn2c(-c3ccc(Br)cc3)c[n+]3ccccc23)cc1,0.562 µM (active)
5,Fc1ccccc1N1CCN(c2ncnc3[nH]ncc23)CC1,inactive
6,COc1ccccc1N1CC(O)=C(c2nc3ccccc3s2)C1=N,11.2 µM (active)
7,Cc1ccc(N(Cc2ccco2)C(=O)c2ccc(N3CCCCC3)c([N+](=O)[O-])c2)cc1,10 µM (active)
8,COc1ccc([C@@]2(C(C)C)ON(c3ccccc3C(F)(F)F)C2=O)cc1,0.501 µM (active)
9,C=C1c2c(Cl)ccc(O)c2C(O)=C2C(=O)[C@]3(O)C(O)=C(C(N)=O)C(=O)[C@@H](N(C)C)[C@@H]3[C@@H](O)C12 (some centres undefined),2 µM (active)
10,CCN(CC)CCNC(=O)C1c2cc(OC)c(OC)cc2C(=O)N2CCc3ccccc3C12 (centres undefined),2.24 µM (active)
11,CCCc1cc(=O)n2nc(N3CCC(C(=O)N4CCN(c5ccc(OC)cc5)CC4)CC3)sc2n1,10 µM (active)
12,CCOc1cc(/C=C/C(=O)Nc2ccc(C(=O)NCCN(CC)CC)cc2)ccc1OCC(C)C,2 µM (active)
13,COc1ccc(Cc2nc3ccc(C(=O)NCCc4ccccn4)cc3o2)cc1OC,11.2 µM (active)
14,COc1cc(C(=O)/C=C/c2cccnc2)ccc1O,5.01 µM (active)
15,Cc1[nH]c2ccccc2c1/C=N/NC(=O)CNC(=O)Cc1ccccc1,inactive
16,Cc1ccc(C(=O)NCC(=O)NCCCc2ccccc2)s1,inactive
17,CN(CCNC(=O)c1ccc(CS(=O)(=O)c2ccc(Br)cc2)o1)CCc1ccccc1,2 µM (active)
18,O=C(/C=C/c1c(F)cccc1Cl)c1ccc(O)cc1,12.6 µM (active)
19,Cc1ccc(C(=O)Nc2ccccc2SCC2CSc3nc4ccccc4c(=O)n32)cc1 (centres undefined),10 µM (active)
20,CCc1nn(CCCC(=O)NCc2ccccc2C)c(=O)c2cc3occc3n12,7.08 µM (active)
21,CC(C)C[C@H](NC(=O)c1nc[nH]c1C(=O)N1CCN(C(=O)OC(C)(C)C)CC1)C(=O)OC(C)(C)C,15.8 µM (active)
22,Cc1ccc(NC(=O)c2ccc3c(SCC(=O)O)c4c(nc3c2)CCCC4)c(Br)c1,7.94 µM (active)
